The source of these data is publication PMC7862700, “An all-to-all approach to the identification of sequence-specific readers for epigenetic DNA modifications on cytosine”.

Common to all, as to experiment: DAPPL (digital affinity profiling via proximity ligation, sequencing); 10 mM Tris-HCl pH 7.5, 50 mM NaCl, 1 mM DTT, 4% glycerol, room temperature, 30 min; GST-TFs on glutathione beads, 16-mer random dsDNA library, 0.1% formaldehyde crosslink after washing; high values mean tight binding
The target in one experiment is T1, FEV (Homo sapiens, UniProt Q99581 1-238).
T1 sequence: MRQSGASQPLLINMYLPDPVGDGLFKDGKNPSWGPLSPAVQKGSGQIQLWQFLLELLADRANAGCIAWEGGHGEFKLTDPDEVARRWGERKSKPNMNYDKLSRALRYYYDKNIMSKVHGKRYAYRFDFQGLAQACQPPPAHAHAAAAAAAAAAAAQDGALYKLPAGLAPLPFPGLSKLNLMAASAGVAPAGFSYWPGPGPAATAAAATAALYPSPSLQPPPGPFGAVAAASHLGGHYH
To be noted: protein: recombinant; tags: N-terminal GST; dsDNA, one strand shown. Summed up:
(§1)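 After expression in yeast as GST fusions, human transcription factors were bound to glutathione beads, DNA-barcoded and mixed with a tag-only sample. The pools were incubated with 200 nmole of a 16-mer random double-stranded DNA library in Tris/NaCl/DTT/glycerol buffer (30 min, room temperature), washed and crosslinked with 0.1% formaldehyde. Proximity ligation with BsaI/T4 ligase ran for 1 h at 37 °C, before PCR amplification and sequencing on an Illumina NextSeq500. Binding signal is a hexamer's read frequency for a factor divided by its frequency for the tag-only sample.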

The next experiment deals with ETV5 (Homo sapiens, UniProt P41161 1-510). The note with it: protein: recombinant; tags: N-terminal GST; dsDNA, one strand shown. An outline of the steps: as §1
ETV5, sequence (P41161 whole entry): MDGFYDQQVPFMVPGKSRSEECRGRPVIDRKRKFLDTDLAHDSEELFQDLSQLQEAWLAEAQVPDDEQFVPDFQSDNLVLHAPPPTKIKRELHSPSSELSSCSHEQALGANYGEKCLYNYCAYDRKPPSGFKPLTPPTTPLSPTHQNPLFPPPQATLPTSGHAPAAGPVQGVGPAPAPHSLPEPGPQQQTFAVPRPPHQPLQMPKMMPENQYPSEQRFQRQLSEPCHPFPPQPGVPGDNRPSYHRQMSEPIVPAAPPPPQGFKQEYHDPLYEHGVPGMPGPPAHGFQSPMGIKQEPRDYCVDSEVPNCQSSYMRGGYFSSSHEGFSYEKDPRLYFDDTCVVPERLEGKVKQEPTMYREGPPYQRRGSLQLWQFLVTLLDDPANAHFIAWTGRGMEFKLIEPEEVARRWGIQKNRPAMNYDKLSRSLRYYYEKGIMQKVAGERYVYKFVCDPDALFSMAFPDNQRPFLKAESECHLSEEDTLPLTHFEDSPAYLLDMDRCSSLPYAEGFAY
A further experiment has as its target HSF1 (Homo sapiens, UniProt Q00613 1-529). To be noted: protein: recombinant; tags: N-terminal GST; chain copies: 3; dsDNA, one strand shown. An outline of the steps: as §1
A further experiment deals with T2, SPIC (Homo sapiens, UniProt Q8N5J4 1-248).
T2 sequence: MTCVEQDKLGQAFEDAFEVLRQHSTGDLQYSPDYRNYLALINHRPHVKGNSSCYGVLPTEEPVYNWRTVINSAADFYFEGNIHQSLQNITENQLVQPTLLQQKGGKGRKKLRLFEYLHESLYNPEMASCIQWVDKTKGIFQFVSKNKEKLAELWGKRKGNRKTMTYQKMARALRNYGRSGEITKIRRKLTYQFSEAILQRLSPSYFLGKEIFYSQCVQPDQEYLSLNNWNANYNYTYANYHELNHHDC
To be noted: protein: recombinant; tags: N-terminal GST; dsDNA, one strand shown. Summed up: as §1

The next experiment concerns the target ELF4 (Homo sapiens, UniProt Q99607 1-663). To be noted: protein: recombinant; tags: N-terminal GST; dsDNA, one strand shown. Summed up:
as §1

The next experiment deals with T3, ELK4 (Homo sapiens, UniProt P28324-2 1-405).
T3 sequence: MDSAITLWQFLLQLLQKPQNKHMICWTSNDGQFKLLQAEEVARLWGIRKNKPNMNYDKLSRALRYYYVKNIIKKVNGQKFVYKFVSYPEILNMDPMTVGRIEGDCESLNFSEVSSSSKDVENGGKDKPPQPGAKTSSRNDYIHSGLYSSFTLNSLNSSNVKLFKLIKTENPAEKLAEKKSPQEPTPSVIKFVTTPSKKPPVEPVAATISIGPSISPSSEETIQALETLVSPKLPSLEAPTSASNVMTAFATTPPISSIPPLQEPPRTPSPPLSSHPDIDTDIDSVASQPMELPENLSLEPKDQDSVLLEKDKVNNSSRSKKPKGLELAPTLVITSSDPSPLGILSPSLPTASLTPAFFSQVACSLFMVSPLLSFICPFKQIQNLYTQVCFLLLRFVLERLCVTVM
To be noted: protein: recombinant; tags: N-terminal GST; dsDNA, one strand shown. An outline of the steps: as §1

For a further experiment, the target named is T4, ETV2 (Homo sapiens, UniProt O00321 1-342).
T4 sequence: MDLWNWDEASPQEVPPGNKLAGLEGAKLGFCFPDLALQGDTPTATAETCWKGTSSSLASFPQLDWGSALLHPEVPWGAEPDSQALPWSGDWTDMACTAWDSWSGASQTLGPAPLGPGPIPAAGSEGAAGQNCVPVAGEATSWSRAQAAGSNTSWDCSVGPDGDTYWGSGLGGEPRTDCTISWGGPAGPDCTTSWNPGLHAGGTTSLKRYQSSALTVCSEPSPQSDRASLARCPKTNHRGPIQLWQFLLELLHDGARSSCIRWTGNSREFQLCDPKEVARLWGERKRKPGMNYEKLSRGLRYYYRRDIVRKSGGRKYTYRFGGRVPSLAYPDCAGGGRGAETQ
The note with it: protein: recombinant; tags: N-terminal GST; dsDNA, one strand shown. An outline of the steps: as §1

A further experiment addresses T5, ELF3 (Homo sapiens, UniProt P78545 1-371).
T5 sequence: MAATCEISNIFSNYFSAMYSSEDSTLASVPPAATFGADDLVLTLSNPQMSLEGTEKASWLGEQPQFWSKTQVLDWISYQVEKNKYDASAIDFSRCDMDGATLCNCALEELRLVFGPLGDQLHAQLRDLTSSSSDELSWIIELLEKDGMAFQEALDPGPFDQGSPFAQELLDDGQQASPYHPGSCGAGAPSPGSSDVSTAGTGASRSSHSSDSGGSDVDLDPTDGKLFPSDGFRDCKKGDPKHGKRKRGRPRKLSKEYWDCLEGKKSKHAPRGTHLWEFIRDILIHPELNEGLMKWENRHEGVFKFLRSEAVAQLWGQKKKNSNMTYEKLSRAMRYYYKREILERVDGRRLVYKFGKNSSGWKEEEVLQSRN
To be noted: protein: recombinant; tags: N-terminal GST; dsDNA, one strand shown. An outline of the steps:
as §1

The target in the next experiment is CRX (Homo sapiens, UniProt O43186 1-299). To be noted: protein: recombinant; tags: N-terminal GST; dsDNA, one strand shown. Summed up:
as §1

In a further experiment the target is ETV1 (Homo sapiens, UniProt P50549 1-477). The note with it: protein: recombinant; tags: N-terminal GST; dsDNA, one strand shown. An outline of the steps: as §1
ETV1, sequence (P50549 whole entry): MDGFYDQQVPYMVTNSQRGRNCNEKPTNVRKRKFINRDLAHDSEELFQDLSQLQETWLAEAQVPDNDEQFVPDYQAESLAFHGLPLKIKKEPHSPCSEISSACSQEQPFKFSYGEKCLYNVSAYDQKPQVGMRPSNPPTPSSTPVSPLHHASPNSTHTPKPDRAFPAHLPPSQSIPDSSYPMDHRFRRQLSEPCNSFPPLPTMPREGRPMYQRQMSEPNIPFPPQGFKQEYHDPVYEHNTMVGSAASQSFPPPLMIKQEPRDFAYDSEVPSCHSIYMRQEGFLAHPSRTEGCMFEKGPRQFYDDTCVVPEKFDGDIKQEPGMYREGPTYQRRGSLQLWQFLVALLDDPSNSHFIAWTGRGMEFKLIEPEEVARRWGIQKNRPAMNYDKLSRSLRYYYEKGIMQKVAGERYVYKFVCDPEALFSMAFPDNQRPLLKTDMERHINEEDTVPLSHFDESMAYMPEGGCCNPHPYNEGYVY
Another experiment deals with T6, ERF (Homo sapiens, UniProt P50548 1-548).
T6 sequence: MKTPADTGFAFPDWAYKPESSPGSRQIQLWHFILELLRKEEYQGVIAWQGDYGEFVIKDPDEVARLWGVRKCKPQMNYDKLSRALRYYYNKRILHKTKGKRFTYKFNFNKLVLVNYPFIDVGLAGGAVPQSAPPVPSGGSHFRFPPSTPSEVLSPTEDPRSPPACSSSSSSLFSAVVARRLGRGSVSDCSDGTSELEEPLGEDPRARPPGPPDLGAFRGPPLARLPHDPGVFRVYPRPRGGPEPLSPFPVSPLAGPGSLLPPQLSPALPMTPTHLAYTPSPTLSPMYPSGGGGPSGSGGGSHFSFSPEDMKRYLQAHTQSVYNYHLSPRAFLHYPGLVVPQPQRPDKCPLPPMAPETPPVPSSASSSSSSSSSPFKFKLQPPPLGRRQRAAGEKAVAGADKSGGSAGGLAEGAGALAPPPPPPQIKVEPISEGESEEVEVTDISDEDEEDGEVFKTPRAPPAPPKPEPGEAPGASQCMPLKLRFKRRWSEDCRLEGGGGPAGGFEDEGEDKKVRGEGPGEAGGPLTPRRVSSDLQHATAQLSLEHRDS
To be noted: protein: recombinant; tags: N-terminal GST; dsDNA, one strand shown. Summed up: as §1

The target in a further experiment is T7, ETV3L (Homo sapiens, UniProt Q6ZN32 1-361).
T7 sequence: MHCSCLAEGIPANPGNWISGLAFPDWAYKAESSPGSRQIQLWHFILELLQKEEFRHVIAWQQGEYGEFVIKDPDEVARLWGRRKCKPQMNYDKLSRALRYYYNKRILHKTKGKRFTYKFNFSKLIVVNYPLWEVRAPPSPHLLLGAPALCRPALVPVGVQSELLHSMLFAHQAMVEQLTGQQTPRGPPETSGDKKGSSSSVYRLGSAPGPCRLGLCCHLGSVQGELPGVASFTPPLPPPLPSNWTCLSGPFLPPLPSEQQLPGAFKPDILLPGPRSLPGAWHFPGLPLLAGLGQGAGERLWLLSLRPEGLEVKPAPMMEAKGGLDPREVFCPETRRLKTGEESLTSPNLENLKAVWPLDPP
The note with it: protein: recombinant; tags: N-terminal GST; dsDNA, one strand shown. An outline of the steps: as §1

A further experiment has as its target T8, ETS2 (Homo sapiens, UniProt P15036 1-469).
T8 sequence: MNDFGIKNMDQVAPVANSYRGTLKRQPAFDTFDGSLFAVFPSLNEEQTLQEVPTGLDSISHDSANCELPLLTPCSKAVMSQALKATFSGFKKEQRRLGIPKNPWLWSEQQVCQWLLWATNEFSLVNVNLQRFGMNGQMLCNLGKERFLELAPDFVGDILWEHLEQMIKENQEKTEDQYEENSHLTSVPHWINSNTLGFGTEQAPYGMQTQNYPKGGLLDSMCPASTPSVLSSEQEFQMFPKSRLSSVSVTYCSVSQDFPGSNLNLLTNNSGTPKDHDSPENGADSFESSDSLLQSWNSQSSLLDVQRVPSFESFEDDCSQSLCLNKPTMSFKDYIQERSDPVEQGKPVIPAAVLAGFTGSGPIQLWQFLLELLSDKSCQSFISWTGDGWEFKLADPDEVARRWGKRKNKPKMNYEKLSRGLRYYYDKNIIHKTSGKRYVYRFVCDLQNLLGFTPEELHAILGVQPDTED
To be noted: protein: recombinant; tags: N-terminal GST; dsDNA, one strand shown. Summed up:
as §1

The next experiment deals with T9, SPDEF (Homo sapiens, UniProt O95238 1-335).
T9 sequence: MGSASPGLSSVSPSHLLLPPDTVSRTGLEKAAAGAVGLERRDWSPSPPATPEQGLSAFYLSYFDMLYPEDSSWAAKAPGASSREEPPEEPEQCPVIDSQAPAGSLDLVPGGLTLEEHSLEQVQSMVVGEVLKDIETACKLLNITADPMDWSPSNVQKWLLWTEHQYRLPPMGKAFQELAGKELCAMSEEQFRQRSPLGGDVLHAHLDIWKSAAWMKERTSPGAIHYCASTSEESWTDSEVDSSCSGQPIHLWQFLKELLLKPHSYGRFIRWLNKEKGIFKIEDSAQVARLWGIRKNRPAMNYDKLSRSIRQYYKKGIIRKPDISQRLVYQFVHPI
The note with it: protein: recombinant; tags: N-terminal GST; dsDNA, one strand shown. Summed up: as §1

A further experiment has as its target T10, ETV7 (Homo sapiens, UniProt Q9Y603 1-341).
T10 sequence: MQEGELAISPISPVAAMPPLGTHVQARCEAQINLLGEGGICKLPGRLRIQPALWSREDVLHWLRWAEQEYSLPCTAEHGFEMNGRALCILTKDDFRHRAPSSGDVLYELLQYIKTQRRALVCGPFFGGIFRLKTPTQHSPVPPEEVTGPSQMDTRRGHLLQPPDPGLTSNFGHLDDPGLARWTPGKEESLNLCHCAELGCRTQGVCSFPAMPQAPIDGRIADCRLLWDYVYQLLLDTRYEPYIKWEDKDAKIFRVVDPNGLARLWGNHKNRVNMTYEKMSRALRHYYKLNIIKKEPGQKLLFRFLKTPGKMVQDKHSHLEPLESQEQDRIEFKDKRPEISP
To be noted: protein: recombinant; tags: N-terminal GST; dsDNA, one strand shown. An outline of the steps:
as §1

The target in the next experiment is T11, ELF5 (Homo sapiens, UniProt Q9UKW6-2 1-255).
T11 sequence: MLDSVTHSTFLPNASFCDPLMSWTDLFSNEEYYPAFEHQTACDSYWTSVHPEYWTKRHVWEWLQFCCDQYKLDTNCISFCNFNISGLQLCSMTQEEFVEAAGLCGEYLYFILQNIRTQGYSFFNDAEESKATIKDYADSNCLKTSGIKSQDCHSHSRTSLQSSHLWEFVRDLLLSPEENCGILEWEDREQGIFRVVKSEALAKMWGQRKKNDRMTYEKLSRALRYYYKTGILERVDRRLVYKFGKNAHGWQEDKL
The note with it: protein: recombinant; tags: N-terminal GST; dsDNA, one strand shown. Summed up: as §1

Another experiment concerns the target T12, ETV3 (Homo sapiens, UniProt P41162-2 1-143).
T12 sequence: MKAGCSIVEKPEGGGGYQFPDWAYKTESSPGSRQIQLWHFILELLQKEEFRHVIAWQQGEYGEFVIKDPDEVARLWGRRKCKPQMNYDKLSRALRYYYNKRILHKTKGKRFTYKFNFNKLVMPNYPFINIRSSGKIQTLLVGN
The note with it: protein: recombinant; tags: N-terminal GST; dsDNA, one strand shown. Summed up:
as §1

For a further experiment, the target named is ETV6 (Homo sapiens, UniProt P41212 1-452). The note with it: protein: recombinant; tags: N-terminal GST; dsDNA, one strand shown. Summed up: as §1
ETV6, sequence (P41212 whole entry): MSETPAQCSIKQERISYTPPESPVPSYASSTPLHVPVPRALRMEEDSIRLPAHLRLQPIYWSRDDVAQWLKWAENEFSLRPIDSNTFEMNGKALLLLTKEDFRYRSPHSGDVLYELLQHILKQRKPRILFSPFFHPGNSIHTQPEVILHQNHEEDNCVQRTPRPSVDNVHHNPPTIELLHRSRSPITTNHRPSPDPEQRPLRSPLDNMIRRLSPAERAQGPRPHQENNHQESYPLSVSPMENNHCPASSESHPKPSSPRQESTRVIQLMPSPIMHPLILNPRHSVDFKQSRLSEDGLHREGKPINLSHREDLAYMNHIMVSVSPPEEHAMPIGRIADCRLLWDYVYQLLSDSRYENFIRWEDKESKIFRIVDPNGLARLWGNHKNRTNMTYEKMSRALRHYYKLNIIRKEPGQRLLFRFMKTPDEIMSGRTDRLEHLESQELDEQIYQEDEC

CRX, sequence (O43186 whole entry): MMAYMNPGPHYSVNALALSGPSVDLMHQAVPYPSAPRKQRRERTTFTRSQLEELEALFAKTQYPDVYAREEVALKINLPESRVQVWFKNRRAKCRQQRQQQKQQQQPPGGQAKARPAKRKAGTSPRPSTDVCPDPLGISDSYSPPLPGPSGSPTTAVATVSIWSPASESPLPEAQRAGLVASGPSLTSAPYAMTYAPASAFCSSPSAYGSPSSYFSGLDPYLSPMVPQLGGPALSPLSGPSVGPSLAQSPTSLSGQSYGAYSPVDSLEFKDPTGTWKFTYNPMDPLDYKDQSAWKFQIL
HSF1, sequence (Q00613 whole entry): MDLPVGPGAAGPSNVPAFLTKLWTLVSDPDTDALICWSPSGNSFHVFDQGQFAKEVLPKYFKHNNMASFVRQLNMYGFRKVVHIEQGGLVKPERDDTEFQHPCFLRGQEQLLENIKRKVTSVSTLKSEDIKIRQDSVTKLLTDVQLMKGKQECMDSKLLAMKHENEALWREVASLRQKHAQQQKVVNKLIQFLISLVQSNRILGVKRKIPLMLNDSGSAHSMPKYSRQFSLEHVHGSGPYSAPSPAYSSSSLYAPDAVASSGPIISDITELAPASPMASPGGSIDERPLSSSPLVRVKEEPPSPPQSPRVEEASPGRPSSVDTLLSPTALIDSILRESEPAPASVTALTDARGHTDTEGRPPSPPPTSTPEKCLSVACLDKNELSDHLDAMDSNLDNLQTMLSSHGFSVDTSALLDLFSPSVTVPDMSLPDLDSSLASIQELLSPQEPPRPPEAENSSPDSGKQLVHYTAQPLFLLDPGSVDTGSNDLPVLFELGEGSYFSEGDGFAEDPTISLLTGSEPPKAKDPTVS
ELF4, sequence (Q99607 whole entry): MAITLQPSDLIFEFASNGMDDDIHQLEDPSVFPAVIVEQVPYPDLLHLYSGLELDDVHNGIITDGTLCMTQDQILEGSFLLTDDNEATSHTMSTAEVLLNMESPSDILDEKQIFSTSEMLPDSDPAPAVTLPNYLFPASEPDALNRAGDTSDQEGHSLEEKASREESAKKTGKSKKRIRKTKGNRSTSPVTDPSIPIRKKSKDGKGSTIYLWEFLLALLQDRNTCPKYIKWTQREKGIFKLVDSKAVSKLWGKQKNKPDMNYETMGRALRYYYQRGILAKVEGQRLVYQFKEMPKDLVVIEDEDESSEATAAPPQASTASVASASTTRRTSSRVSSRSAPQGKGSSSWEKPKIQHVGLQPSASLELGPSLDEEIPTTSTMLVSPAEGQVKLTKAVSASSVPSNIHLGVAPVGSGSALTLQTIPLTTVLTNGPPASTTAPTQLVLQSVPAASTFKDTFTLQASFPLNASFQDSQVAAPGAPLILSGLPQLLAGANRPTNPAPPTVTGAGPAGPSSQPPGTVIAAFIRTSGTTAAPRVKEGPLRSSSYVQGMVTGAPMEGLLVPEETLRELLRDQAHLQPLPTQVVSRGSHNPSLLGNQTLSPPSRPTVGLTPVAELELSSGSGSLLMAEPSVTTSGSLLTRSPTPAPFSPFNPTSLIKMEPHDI

For the sequence TGATCT, the binding signal is 1.12 fold enrichment (6-mer frequency, TF over GST control) with FEV; 1.21 fold enrichment (6-mer frequency, TF over GST control) with ETV5; 1.66 fold enrichment (6-mer frequency, TF over GST control) with HSF1; 1.19 fold enrichment (6-mer frequency, TF over GST control) in the experiment with SPIC; 1.16 fold enrichment (6-mer frequency, TF over GST control) in the experiment with ELF4; 1.37 fold enrichment (6-mer frequency, TF over GST control) in the experiment with ELK4. Moreover, the binding signal in the experiment with ETV2 was 1.21 fold enrichment (6-mer frequency, TF over GST control); in the experiment with ELF3, 1.25 fold enrichment (6-mer frequency, TF over GST control); with CRX, 1.86 fold enrichment (6-mer frequency, TF over GST control); in the experiment with ETV1, 1.2 fold enrichment (6-mer frequency, TF over GST control); with ERF it was 1.35 fold enrichment (6-mer frequency, TF over GST control); with ETV3L, 1.1 fold enrichment (6-mer frequency, TF over GST control). Further, the binding signal with ETS2 is 1.31 fold enrichment (6-mer frequency, TF over GST control); with SPDEF, 1.23 fold enrichment (6-mer frequency, TF over GST control); with ETV7 it was 1.11 fold enrichment (6-mer frequency, TF over GST control); with ELF5, 1.22 fold enrichment (6-mer frequency, TF over GST control); with ETV3, 1.25 fold enrichment (6-mer frequency, TF over GST control); in the experiment with ETV6, 1.06 fold enrichment (6-mer frequency, TF over GST control).
